Experimental findings from publication PMC5540273 (PLoS ONE, 2017) are described below.

The subject of experiment [1] is T1, PRKR.
T1 construct: gene EIF2AK2
The following applies: concentration: 1 μM, replicates: in singlicate; n = 1.

Experiment [2] has as its system PRKX. The following applies: concentration: 1 μM, replicates: in singlicate; n = 1.
For experiment [3], the system named is PRP4. The note with it: concentration: 1 μM, replicates: in singlicate; n = 1.
Experiment [4] has as its system T2, PYK2.
T2 construct: gene PTK2B
The following applies: concentration: 1 μM, replicates: in singlicate; n = 1.

For experiment [5], the system named is QSK. The note with it: concentration: 1 μM, replicates: in singlicate, n = 1.
Experiment [6] has as its system RAF1. The following applies: concentration: 1 μM, replicates: in singlicate, n = 1.
Experiment [7] has as its system RET. The following applies: concentration: 1 μM, replicates: in singlicate, n = 1.
Experiment [8] deals with RIOK1. The following applies: concentration: 1 μM, replicates: in singlicate, n = 1.
Experiment [9] deals with RIOK2. The note with it: concentration: 1 μM, replicates: in singlicate, n = 1.
The subject of experiment [10] is RIOK3. The following applies: concentration: 1 μM, replicates: in singlicate, n = 1.
Experiment [11] concerns RIPK1. The following applies: concentration: 1 μM, replicates: in singlicate, n = 1.
For experiment [12], the system named is RIPK2. The following applies: concentration: 1 μM, replicates: in singlicate, n = 1.
Experiment [13] concerns RIPK4. The note with it: concentration: 1 μM, replicates: in singlicate, n = 1.
The test system of experiment [14] is RIPK5. The note with it: concentration: 1 μM, replicates: in singlicate, n = 1.
Experiment [15] has as its system ROCK1. The following applies: concentration: 1 μM, replicates: in singlicate, n = 1.
The subject of experiment [16] is ROCK2. The following applies: concentration: 1 μM, replicates: in singlicate, n = 1.
Experiment [17] concerns ROS1. The following applies: concentration: 1 μM, replicates: in singlicate, n = 1.
Experiment [18] has as its system RPS6KA4(Kin.Dom.1-N-terminal). The following applies: concentration: 1 μM, replicates: in singlicate, n = 1.
Experiment [19] deals with RPS6KA4(Kin.Dom.2-C-terminal). The following applies: concentration: 1 μM, replicates: in singlicate, n = 1.
The subject of experiment [20] is RPS6KA5(Kin.Dom.1-N-terminal). The note with it: concentration: 1 μM, replicates: in singlicate; n = 1.

Molecules are shown by their SMILES. Where “and” joins values, the source holds several entries; their conditions need not be identical. Equal values may be shown once. Read-outs that look alike come from different tables or passages of the source.
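Further: KINOMEscan kinase panel screen.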

Consider `O=c1cc(N2CCOCC2)nc2n(Cc3cccc(Cl)c3)ccn12` [GSK2296823], for which the “%Inh” value in [1] is 0%; in [2] it was 33%; in [3], 4%; in [4] it was 4%; in experiment [5], 0%; in experiment [6], 6%. The “%Inh” value is on record as 87% in experiment [7]; 17% in experiment [8]; 10% in experiment [9]; 0% in [10]; 0% in [11]; 0% in experiment [12]. Also, the “%Inh” value was 19% in experiment [13]; 0% in [14]; 0% in [15]; 0% in experiment [16]; 0% in [17]; 6% in experiment [18]. In addition, the “%Inh” value in experiment [19] worked out at 0%; in experiment [20] it was 10%.
With `Nc1nccc2scc(-c3ccc4c(c3)CCN4C(=O)Cc3cc(F)ccc3F)c12` [GSK2587663], the “%Inh” value in [1] worked out at 0%; in experiment [2], 1%; in experiment [3], 10%; in experiment [4], 6%; in experiment [5], 16%; in experiment [6], 18%. Besides, the “%Inh” value in experiment [7] is 65%; in experiment [8] it was 25%; in experiment [9], 3%; in experiment [10], 0%; in experiment [11] it was 83%; in [12] it was 3%. Besides, the “%Inh” value is on record as 0% in experiment [13]; 0% in experiment [14]; 28% in [15]; 12% in experiment [16]; 16% in experiment [17]; 14% in experiment [18]. In addition, the “%Inh” value in [19] is 0%; in experiment [20], 15%.
`COc1ccc(-c2nc3n(c2-c2ccncc2)CCC3)cc1` [SKF-104493]: the “%Inh” value in [1] is 0%; in [2] it was 0%; in [3], 13%; in experiment [4], 6%; in experiment [5] (1 µM) it was 29% and 5%; in [6] (1 µM) it was 0% and 15%. In addition, the “%Inh” value is 0% and 10% in experiment [7] (1 µM); 24% and 4% in experiment [8] (1 µM); 20% and 0% in experiment [9] (1 µM); 0% and 10% in experiment [10] (1 µM); 0% and 20% in [11] (1 µM); 40% and 46% in [12] (1 µM). Besides, the “%Inh” value in experiment [13] (1 µM) was 9% and 12%; in experiment [14] (1 µM), 19% and 0%; in experiment [15] (1 µM) it was 21% and 5%; in experiment [16] (1 µM), 29% and 0%; in experiment [17] (1 µM), 10% and 28%; in [18] (1 µM) it was 7% and 0%. In addition, the “%Inh” value in experiment [19] (1 µM) is 2% and 0%; in [20] it was 0%.
For `Nc1nc(-c2ccc3c(N)n[nH]c3c2)cc(N2CCCCC2)n1` [GSK2228768], the “%Inh” value in experiment [1] came to 6%; in [2], 35%; in [3], 0%; in experiment [4], 0%; in experiment [5], 0%; in experiment [6], 7%. In addition, the “%Inh” value in experiment [7] is listed as 1%; in experiment [8] it was 64%; in experiment [9] it was 9%; in experiment [10], 28%; in experiment [11] it was 0%; in experiment [12], 0%. Further, the “%Inh” value in [13] was found to be 7%; in experiment [14] it was 0%; in experiment [15] it was 0%; in experiment [16] it was 0%; in experiment [17] it was 6%; in experiment [18] it was 4%. The results for the “%Inh” value in [19] and in [20] were 0% and 6%, respectively.
As for `c1ccc(-c2ccc3c(-c4ccnc(Nc5ccc6c(c5)OCCO6)n4)cnn3n2)cc1` [GW818941], the “%Inh” value in experiment [1] worked out at 0%; in [2], 1%; in experiment [3], 17%; in [4] it was 8%; in experiment [5], 0%; in [6], 20%. Further, the “%Inh” value in [7] was 1%; in [8] it was 37%; in [9] it was 15%; in experiment [10], 12%; in [11] it was 3%; in experiment [12], 9%. For the same compound, the “%Inh” value in experiment [13] worked out at 0%; in [14], 0%; in experiment [15], 28%; in experiment [16], 10%; in [17], 5%; in experiment [18] it was 33%. The “%Inh” value in [19] was determined as 0%; in [20], 10%.
With `C[C@H]1CC[C@@H](C(=O)Nc2ccccc2)CN1c1cc(-c2ccc3c(N)n[nH]c3c2)nc(N)n1` [GSK2283293], the “%Inh” value is 0% in [1]; 8% in experiment [2]; 2% in experiment [3]; 20% in experiment [4]; 10% in experiment [5]; 6% in experiment [6]. Moreover, the “%Inh” value in experiment [7] is 0%; in experiment [8], 42%; in experiment [9], 8%; in experiment [10], 31%; in experiment [11] it was 0%; in [12] it was 0%. In addition, the “%Inh” value in [13] came to 6%; in experiment [14], 0%; in [15], 9%; in experiment [16] it was 18%; in [17] it was 0%; in experiment [18] it was 6%. Besides, the “%Inh” value came to 0% in [19] and 12% in experiment [20].
`NC(=O)c1sc(-n2cnc3ccccc32)cc1OCc1ccccc1F` [GSK1024306]: the “%Inh” value in experiment [1] was 0%; in experiment [2], 3%; in experiment [3], 2%; in [4], 40%; in [5], 0%; in experiment [6], 0%. Also, the “%Inh” value in experiment [7] was 24%; in [8] it was 77%; in [9] it was 79%; in experiment [10], 65%; in [11], 0%; in experiment [12], 13%. Further, the “%Inh” value in experiment [13] is recorded as 0%; in experiment [14], 0%; in experiment [15] it was 85%; in experiment [16], 86%; in experiment [17] it was 4%; in experiment [18] it was 17%. In addition, the figures for the “%Inh” value in experiment [19] and in experiment [20] were 0% and 17%, respectively.
For the compound `CNc1nccc(-c2c(-c3ccc(F)cc3)ncn2C2CCN(C)CC2)n1` [SB-222903], the “%Inh” value in [1] came out at 11%; in experiment [2], 0%; in experiment [3], 0%; in [4] it was 0%; in [5], 0%; in experiment [6], 0%. Moreover, the “%Inh” value in experiment [7] came out at 0%; in experiment [8], 0%; in [9], 0%; in experiment [10] it was 3%; in [11], 3%; in experiment [12], 40%. Further, the “%Inh” value came out at 0% in [13]; 2% in [14]; 56% in [15]; 0% in experiment [16]; 0% in experiment [17]; 15% in experiment [18]. The “%Inh” value in [19] and in experiment [20] was 0% in each case.
As to `CC(C)N1CCC(n2cnc(-c3ccc(F)cc3)c2-c2ccnc(N)n2)CC1` [SB-223132], the “%Inh” value in experiment [1] was determined as 18%; in experiment [2], 0%; in [3], 41%; in experiment [4] it was 12%; in experiment [5] it was 0%; in experiment [6], 33%. The “%Inh” value in [7] stood at 2%; in experiment [8] it was 0%; in experiment [9], 0%; in [10], 60%; in [11], 4%; in experiment [12], 48%. For the same compound, the “%Inh” value in [13] was 0%; in [14], 0%; in experiment [15] it was 1%; in [16], 0%; in experiment [17], 0%; in [18], 14%. Moreover, the “%Inh” value is reported as 0% in experiment [19] and 7% in experiment [20].
